Results published in ChEMBL document CHEMBL4513216, “Probing the Open Global Health Chemical Diversity Library for Multistage-Active Starting Points for Next-Generation Antimalarials” (ACS Infect Dis, 2020).
Hit rate of the full screen: of about 69,000 compounds, about 8,600 (12%) showed an effect of 50% or more. What follows is part of a selection rich in strong results, with near analogues and random picks from the rest.

What follows are compounds tested on Plasmodium berghei (assay: Screen against P. berghei liver stage (PbLuc), transformed with Luciferase, at 10uM). Details: tested at 10 uM.
Format: functional, HepG2

Compound | INHIBITION [%]
Cc1ccc(N2CCC3(CN(Cc4ccncc4)CCC3(F)F)C2)nn1 (configuration not stated) | 89.1
Cc1nc2n(n1)CC(NCC(=O)Nc1cc(C)on1)CC2 (configuration not stated) | 7.08
CN(CC1CCOC1)c1ncc(Br)cn1 (configuration not stated) | 12.8
Cn1c(NCC(O)c2ccc(Cl)cc2)c(C#N)c(=O)n(C)c1=O (configuration not stated) | 19.4
Cc1ccc(N2CCCC(NCCS(C)(=O)=O)C2)nn1 (configuration not stated) | 64.4
O=C(CN(Cc1cccs1)c1ccc(F)cc1)NC1CCOCC1 | 37.6
CCC(O)CN1CCN(C(=O)C2(c3ccc(C)c(OC)c3)CC2)CC1 (configuration not stated) | -6.34
Cc1cnn(CCNCc2ccccc2OCc2ccncc2)c1 | -15.5
CNC(=O)C1(C)CN(Cc2cn(C)c3ccc(F)cc23)CCO1 (configuration not stated) | 3.48
O=C1NC2(CCN(CC3CC3)CC2)CC1c1ccccc1 (configuration not stated) | 52.6
CC(C)=CCN1CCN(C(=O)c2cc(C)n[nH]2)[C@H]2CS(=O)(=O)C[C@H]21 | -6.67
CC1=C(C(=O)N(C)Cc2noc3c2CCCC3)C(C)NC(=O)N1 (configuration not stated) | 11.8
CNC(=O)C(NC(=O)c1ccn(C)c(=O)c1)c1ccccc1 (configuration not stated) | -25.9
COc1ccccc1C(C)(C)NC(=O)Nc1ccc(F)c(C(N)=O)c1 | -16.9
CC(C)NC(=O)CC(C)NCc1cc(Cl)ccc1F (configuration not stated) | 27.6
CC(C)N(CCNC(=O)c1[nH]nc2ccc(I)cc12)C(C)C | 58.2
COC(=O)c1ccc(-c2ccc(/C=C3\C(=O)NC(=N)N3C)o2)cc1 | 34.2
NCC1CCC(C(NC(=O)c2ccccn2)c2ccccn2)CC1 (configuration not stated) | 24.4
Cn1cc(CN2C[C@H]3CCC[C@@H](CNc4ncccn4)[C@H]3C2)cn1 | 31.2

Compound | INHIBITION [%]
Cc1ccc(-c2nc(CN3CCN(S(=O)(=O)N(C)C)CC3)cs2)o1 | 52.1
COc1nc2c(cc1C(=O)NC(C)Cc1cc(C)n[nH]1)CCC2 (configuration not stated) | -37.9
Cc1ccc(C2COCCN2C(=O)c2ccsc2)o1 (configuration not stated) | 3.77
Cc1ccnc(C2CCCN2C(=O)CN(C)C)n1 (configuration not stated) | -16.5
CCc1nc(C2CCCN2Cc2ccno2)no1 (configuration not stated) | 19.6
CNc1nc(C(=O)N2CCn3nc(C(=O)OC)cc3C2)cs1 | 9.16
Cc1cnc2n1CCN(C)C21CCN(C(=O)CC(C)C)CC1 | 0.547
CN(Cc1cc(C2CC2)on1)C(=O)C(c1cccnc1)N1CCCC1 (configuration not stated) | 48.9
Cc1nn(C)c2nc(N3CCNC(=O)C3Cc3ccccc3)sc12 (configuration not stated) | 32.3
CN(CC(=O)NCC(F)(F)F)Cc1cccc2c1OCCO2 | 44.7
Cc1cnn(CC2CN(CC(=O)Nc3cc(C)on3)CCO2)c1 (configuration not stated) | 16.85
COc1cccc(C(=O)N2C[C@@H](CN(C)CCO)[C@@H](CO)C2)c1C | 20.6
CCc1nc(CC2CN(c3ncnc4nc(C)cc(C)c34)CCO2)no1 (configuration not stated) | 22
Cn1cnc2c1CCN(Cc1nc(COc3ccc(F)cc3)no1)C2 | 53.8
CN1C(=O)CC(C(=O)O)C12CCN(Cc1ccc(Cl)c(Cl)c1)CC2 (configuration not stated) | 5.46
COCCN(Cc1ccoc1)C(=O)c1ccccc1OC | 28.4
CCCc1noc(C2CCN(C(=O)C3CCCO3)CC2)n1 (configuration not stated) | 13.9
Cc1ccc(C(=O)N2CCC3(CCCN(c4ncc(F)cn4)C3)C2)cn1 (configuration not stated) | 36.7
Cc1cnn(C2CCCN(C(=O)CCc3c(C)noc3C)C2)c1 (configuration not stated) | 16.8

Compound | INHIBITION [%]
Cc1cc(NC(=O)CN2CCOC(Cn3nc(C)cc3C)C2)n(C)n1 (configuration not stated) | 56
CSc1ncc(CN(C)C(C)c2cccnc2)cn1 (configuration not stated) | -1.33
Cc1csc(CNC(=O)Nc2ccc3c(c2)OCO3)n1 | -51.9
O=C(c1ccoc1)N1CC[C@@H]2O[C@@H](COCC3CCOCC3)CC[C@@H]21 | 38.1
O=C(O)c1cc(S(=O)(=O)Nc2cc(F)cc(F)c2)cc2c1OCCO2 | 40
CN1CC2(CCN(C(=O)c3cccc(-n4cccn4)c3)CC2)OC1=O | 12
CN(C)c1cc(CNC(=O)Nc2nncs2)ccn1 | -2.19
O=C(NCC1CCS(=O)(=O)C1)c1ccc(NC(=O)c2ccco2)cc1 (configuration not stated) | 18.6
c1ccc(-n2cc(CN3CCCCC3Cn3cncn3)nn2)cc1 (configuration not stated) | 0.914
Cc1cncc(C2CCN(Cc3ccncc3)CC2)n1 | 23.3545
COC(=O)N1CCC2(CC1)N=C(CCC(C)C)NC2=O | 76.7
CC(=O)c1cccc(OCCCC(=O)N(C)Cc2cnc(C)s2)c1 | 55.4
Cc1nc(C2CCCN2C(=O)c2csc3c2CCCC3)no1 (configuration not stated) | 15.3
Cc1nsc(NC(=O)N2CCCCC2CCO)n1 (configuration not stated) | 66.5
Oc1cc(-c2cccs2)nc(C2CCCN(CC3=CCCOC3)C2)n1 (configuration not stated) | 23.9
CN(C)c1ccc(CC2CCCN(c3cnccn3)C2)nn1 (configuration not stated) | -14.2
CN(CC(N)=O)Cc1ccc(F)cc1Cl | -59.5
CCCc1nc(CNC(=O)Cc2csc(C)n2)cs1 | 9.35
CCn1c(N)nc2cc(C(=O)NCc3cccc(C)c3C)cnc21 | -25.7
